What all share (test): DAPPL (digital affinity profiling via proximity ligation, sequencing); 10 mM Tris-HCl pH 7.5, 50 mM NaCl, 1 mM DTT, 4% glycerol, room temperature, 30 min; GST-TFs on glutathione beads, 16-mer random dsDNA library, 0.1% formaldehyde crosslink after washing; high values mean tight binding
Common to all, as to settings: protein: recombinant; tags: N-terminal GST; dsDNA, one strand shown

For one assay, the target named is T1, FLI1 (Homo sapiens, UniProt Q01543 1-452).
T1 sequence: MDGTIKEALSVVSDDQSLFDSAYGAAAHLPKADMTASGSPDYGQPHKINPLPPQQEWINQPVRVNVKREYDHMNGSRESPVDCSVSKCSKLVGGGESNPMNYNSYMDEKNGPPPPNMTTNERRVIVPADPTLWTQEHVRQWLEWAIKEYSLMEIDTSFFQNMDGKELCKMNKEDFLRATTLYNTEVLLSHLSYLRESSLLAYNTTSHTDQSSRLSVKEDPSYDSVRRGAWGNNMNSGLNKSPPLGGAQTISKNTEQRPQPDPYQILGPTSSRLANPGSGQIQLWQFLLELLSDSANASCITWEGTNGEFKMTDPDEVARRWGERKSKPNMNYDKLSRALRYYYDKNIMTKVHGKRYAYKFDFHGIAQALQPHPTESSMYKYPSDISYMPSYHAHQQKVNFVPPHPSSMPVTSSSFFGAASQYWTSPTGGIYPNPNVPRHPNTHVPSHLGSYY
A digest of the protocol:
(§1)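 Human transcription factors were made in yeast as GST fusions, captured on glutathione beads and barcoded with DNA. With a tag-only sample included, the pool was incubated with 200 nmole of a random double-stranded 16-mer DNA library in Tris/NaCl/DTT/glycerol buffer at room temperature for 30 min, then crosslinked with 0.1% formaldehyde after washing, ligated by proximity, amplified and sequenced. For binding signal, each hexamer's read frequency for a factor is divided by its frequency for the tag-only sample.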

The next assay has as its target T2, GABPA (Homo sapiens, UniProt Q06546 1-454).
T2 sequence: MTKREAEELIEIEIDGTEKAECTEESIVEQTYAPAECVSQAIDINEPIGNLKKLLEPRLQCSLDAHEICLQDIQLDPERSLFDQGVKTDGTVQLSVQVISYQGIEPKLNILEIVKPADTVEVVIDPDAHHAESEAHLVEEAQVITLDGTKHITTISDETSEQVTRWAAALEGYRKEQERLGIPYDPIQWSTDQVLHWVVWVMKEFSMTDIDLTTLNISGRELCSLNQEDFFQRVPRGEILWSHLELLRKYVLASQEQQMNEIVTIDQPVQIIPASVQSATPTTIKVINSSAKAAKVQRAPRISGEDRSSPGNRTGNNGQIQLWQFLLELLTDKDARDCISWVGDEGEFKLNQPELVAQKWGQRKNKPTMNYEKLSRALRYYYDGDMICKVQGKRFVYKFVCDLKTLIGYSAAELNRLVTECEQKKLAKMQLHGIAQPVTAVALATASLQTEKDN
A digest of the protocol: as §1

The target in the next assay is T3, EHF (Homo sapiens, UniProt Q9NZC4 1-300).
T3 sequence: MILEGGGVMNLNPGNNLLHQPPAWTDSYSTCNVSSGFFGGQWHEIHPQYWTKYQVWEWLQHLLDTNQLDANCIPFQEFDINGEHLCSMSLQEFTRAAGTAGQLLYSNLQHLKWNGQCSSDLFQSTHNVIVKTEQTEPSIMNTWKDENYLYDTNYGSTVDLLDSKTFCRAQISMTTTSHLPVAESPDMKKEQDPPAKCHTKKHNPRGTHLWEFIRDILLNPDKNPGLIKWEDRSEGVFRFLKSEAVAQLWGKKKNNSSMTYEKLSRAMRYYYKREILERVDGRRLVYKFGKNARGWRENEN
An outline of the steps:
as §1

The next assay deals with T4, ELK3 (Homo sapiens, UniProt P41970 1-407).
T4 sequence: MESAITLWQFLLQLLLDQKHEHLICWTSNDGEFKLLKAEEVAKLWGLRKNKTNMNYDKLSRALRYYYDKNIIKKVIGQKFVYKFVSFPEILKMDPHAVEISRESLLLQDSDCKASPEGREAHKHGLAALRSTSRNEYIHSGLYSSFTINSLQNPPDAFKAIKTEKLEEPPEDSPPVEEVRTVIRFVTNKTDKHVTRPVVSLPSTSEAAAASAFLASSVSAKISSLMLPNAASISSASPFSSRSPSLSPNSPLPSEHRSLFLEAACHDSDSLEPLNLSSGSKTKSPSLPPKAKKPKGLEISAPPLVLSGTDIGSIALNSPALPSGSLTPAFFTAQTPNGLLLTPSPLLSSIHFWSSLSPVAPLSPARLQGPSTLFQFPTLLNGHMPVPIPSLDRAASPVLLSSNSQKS
An outline of the steps:
as §1

For the next assay, the target named is T5, SPIC (Homo sapiens, UniProt Q8N5J4 1-248).
T5 sequence: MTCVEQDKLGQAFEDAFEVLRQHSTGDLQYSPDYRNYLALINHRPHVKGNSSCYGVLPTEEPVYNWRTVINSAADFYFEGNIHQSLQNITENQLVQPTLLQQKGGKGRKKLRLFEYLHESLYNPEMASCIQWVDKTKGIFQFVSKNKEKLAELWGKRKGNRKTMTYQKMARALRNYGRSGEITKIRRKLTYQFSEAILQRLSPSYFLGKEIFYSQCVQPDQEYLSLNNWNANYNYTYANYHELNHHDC
An outline of the steps:
as §1

The target in the next assay is T6, ELK4 (Homo sapiens, UniProt P28324-2 1-405).
T6 sequence: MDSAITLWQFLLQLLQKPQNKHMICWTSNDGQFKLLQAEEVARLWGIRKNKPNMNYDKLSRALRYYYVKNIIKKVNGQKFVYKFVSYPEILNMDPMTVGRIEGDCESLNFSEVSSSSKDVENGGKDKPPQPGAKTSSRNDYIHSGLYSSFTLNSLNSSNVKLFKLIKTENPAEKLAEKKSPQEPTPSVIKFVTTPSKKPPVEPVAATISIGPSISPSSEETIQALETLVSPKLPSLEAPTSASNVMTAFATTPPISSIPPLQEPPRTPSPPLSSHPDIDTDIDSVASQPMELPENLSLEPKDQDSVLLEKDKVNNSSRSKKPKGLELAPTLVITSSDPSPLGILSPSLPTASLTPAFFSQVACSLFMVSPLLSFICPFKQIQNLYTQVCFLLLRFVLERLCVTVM
A digest of the protocol: as §1

In another assay the target is T7, ELF3 (Homo sapiens, UniProt P78545 1-371).
T7 sequence: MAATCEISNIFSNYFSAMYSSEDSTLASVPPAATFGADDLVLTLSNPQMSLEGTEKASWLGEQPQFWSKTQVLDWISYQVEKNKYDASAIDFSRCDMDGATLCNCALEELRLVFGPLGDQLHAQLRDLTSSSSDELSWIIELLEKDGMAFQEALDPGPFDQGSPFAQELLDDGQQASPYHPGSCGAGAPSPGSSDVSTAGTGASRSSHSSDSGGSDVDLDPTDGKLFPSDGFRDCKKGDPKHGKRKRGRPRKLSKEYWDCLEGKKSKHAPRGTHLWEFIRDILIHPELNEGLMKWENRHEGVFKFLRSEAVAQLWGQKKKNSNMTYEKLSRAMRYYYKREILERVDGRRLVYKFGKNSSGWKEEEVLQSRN
An outline of the steps:
as §1

Another assay has as its target ETV1 (Homo sapiens, UniProt P50549 1-477). An outline of the steps: as §1
The target in another assay is T8, ERF (Homo sapiens, UniProt P50548 1-548).
T8 sequence: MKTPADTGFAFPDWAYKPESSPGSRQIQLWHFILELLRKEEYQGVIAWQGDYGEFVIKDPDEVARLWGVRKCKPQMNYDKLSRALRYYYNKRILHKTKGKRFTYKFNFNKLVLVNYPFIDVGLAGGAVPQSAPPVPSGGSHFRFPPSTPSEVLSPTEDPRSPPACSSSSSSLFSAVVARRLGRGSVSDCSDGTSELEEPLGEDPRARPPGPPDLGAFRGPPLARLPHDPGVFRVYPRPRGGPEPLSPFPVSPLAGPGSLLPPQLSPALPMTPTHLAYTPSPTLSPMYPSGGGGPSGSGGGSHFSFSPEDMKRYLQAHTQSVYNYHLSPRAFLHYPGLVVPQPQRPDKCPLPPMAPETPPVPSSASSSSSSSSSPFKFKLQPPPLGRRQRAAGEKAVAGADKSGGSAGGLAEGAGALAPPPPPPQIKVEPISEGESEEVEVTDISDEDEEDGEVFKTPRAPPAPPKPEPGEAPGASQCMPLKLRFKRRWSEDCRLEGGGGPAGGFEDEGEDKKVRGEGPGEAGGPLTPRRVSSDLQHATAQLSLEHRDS
A digest of the protocol: as §1

The target of another assay is T9, ETV3L (Homo sapiens, UniProt Q6ZN32 1-361).
T9 sequence: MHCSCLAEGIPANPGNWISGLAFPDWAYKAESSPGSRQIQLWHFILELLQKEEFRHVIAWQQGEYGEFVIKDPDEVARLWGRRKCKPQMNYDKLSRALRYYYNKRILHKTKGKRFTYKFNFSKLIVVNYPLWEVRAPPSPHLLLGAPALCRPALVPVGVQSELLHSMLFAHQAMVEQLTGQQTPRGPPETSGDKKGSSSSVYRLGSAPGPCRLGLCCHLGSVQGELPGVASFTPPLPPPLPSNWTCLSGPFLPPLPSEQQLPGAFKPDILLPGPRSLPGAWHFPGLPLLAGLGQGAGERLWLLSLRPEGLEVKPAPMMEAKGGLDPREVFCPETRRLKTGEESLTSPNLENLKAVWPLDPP
An outline of the steps:
as §1

The target of another assay is T10, ETV7 (Homo sapiens, UniProt Q9Y603 1-341).
T10 sequence: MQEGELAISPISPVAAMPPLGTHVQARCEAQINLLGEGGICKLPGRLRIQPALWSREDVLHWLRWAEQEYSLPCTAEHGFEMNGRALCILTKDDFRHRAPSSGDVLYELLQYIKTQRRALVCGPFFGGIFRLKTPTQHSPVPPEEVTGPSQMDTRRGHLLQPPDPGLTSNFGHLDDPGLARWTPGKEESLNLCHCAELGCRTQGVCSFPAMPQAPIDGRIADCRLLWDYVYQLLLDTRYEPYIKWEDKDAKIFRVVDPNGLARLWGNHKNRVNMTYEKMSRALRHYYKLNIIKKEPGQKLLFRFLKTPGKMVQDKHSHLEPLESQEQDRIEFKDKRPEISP
A digest of the protocol: as §1

A further assay addresses T11, ETV3 (Homo sapiens, UniProt P41162-2 1-143).
T11 sequence: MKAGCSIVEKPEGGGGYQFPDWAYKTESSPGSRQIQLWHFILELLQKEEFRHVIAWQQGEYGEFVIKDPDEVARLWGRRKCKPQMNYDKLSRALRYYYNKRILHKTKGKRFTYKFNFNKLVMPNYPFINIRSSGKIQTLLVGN
A digest of the protocol:
as §1

The target of a further assay is ETV6 (Homo sapiens, UniProt P41212 1-452). An outline of the steps:
as §1

The target of a further assay is ELF1 (Homo sapiens, UniProt P32519 1-619). A digest of the protocol: as §1
Chain of ELF1 (P32519 whole entry): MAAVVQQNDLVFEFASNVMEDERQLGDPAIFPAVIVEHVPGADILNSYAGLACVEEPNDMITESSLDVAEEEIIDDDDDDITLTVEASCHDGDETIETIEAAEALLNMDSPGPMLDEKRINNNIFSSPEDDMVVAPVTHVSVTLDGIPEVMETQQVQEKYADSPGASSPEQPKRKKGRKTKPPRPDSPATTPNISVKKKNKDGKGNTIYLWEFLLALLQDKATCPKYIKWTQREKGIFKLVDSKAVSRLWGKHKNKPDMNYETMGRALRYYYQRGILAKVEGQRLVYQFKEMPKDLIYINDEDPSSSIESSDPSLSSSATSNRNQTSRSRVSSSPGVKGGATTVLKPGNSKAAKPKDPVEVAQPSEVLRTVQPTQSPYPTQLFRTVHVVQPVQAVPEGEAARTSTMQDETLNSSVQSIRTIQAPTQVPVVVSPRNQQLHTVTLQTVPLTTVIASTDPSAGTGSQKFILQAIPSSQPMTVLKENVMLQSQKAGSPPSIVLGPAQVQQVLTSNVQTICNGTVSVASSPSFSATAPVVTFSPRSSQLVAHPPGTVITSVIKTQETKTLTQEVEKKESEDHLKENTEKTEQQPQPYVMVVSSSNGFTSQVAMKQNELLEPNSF
In a further assay the target is SPIB (Homo sapiens, UniProt Q01892 1-262). An outline of the steps:
as §1

A further assay deals with ELF4 (Homo sapiens, UniProt Q99607 1-663). A digest of the protocol: as §1
Chain of ELF4 (Q99607 whole entry): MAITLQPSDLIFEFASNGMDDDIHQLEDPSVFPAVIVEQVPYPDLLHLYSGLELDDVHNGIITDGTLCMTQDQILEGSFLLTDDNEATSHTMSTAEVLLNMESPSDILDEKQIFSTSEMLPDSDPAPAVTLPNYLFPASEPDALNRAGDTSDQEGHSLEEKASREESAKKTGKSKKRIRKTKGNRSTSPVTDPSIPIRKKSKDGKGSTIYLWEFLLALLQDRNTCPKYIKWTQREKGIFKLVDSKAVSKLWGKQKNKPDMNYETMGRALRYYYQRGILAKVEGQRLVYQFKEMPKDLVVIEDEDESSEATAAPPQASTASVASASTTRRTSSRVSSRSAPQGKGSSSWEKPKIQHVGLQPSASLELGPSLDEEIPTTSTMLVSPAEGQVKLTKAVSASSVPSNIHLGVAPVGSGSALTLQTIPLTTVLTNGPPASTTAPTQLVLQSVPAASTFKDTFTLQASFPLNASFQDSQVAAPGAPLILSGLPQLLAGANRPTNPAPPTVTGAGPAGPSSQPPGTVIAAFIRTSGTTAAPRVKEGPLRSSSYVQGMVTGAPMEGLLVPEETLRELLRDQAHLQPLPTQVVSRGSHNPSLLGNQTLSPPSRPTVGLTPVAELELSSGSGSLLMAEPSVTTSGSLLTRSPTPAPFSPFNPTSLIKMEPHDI
Another assay concerns the target T12, ETV2 (Homo sapiens, UniProt O00321 1-342).
T12 sequence: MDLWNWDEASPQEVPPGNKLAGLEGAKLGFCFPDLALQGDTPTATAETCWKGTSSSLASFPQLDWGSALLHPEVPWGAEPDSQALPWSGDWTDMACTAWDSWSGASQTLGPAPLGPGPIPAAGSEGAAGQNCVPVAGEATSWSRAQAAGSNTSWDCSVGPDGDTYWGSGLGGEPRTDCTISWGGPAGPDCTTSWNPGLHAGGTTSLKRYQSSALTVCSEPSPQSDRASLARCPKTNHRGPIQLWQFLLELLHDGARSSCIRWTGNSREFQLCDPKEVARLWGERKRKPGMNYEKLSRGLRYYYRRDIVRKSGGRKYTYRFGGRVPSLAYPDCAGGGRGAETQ
An outline of the steps: as §1

The text below walks through data of article PMC7862700, “An all-to-all approach to the identification of sequence-specific readers for epigenetic DNA modifications on cytosine”.

Chain of ETV6 (P41212 whole entry): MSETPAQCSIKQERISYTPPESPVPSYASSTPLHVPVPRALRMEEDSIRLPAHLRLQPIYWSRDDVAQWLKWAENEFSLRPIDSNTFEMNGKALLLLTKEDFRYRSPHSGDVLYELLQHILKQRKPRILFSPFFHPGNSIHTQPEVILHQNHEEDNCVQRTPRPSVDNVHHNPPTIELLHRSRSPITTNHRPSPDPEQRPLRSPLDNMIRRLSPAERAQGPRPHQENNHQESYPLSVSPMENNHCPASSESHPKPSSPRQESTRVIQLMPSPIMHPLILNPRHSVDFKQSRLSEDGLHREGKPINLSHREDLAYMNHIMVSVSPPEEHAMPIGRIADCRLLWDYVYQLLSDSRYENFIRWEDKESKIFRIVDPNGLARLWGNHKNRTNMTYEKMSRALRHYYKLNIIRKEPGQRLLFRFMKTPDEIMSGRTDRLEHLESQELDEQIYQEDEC
Chain of ETV1 (P50549 whole entry): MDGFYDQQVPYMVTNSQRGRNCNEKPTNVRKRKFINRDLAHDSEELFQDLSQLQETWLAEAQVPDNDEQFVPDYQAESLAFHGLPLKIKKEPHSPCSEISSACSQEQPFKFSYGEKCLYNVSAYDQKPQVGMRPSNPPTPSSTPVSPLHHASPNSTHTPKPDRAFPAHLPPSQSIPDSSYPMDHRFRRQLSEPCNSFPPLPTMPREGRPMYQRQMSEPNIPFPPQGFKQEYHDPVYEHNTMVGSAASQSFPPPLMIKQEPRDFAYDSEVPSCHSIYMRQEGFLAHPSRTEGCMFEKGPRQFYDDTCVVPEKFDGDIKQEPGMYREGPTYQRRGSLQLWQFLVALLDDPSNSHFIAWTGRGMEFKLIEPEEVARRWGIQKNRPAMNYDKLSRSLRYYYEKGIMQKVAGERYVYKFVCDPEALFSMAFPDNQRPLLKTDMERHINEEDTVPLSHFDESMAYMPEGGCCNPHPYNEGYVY
Chain of SPIB (Q01892 whole entry): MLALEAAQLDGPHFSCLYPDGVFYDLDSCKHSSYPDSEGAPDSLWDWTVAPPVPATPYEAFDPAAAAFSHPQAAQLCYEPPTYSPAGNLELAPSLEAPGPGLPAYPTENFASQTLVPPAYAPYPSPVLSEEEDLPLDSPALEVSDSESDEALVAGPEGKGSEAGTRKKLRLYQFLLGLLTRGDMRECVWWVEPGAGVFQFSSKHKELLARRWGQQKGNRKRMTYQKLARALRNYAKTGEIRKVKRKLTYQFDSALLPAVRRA

Take GTTTGT: the binding signal with FLI1 is 1.15 fold enrichment (6-mer frequency, TF over GST control); in the assay with GABPA it was 1.03 fold enrichment (6-mer frequency, TF over GST control); with EHF, 1.03 fold enrichment (6-mer frequency, TF over GST control); with ELK3 it was 1.06 fold enrichment (6-mer frequency, TF over GST control); with SPIC, 1.01 fold enrichment (6-mer frequency, TF over GST control); with ELK4 it was 1.19 fold enrichment (6-mer frequency, TF over GST control). In addition, the binding signal was 1.07 fold enrichment (6-mer frequency, TF over GST control) in the assay with ELF3; 1.04 fold enrichment (6-mer frequency, TF over GST control) in the assay with ETV1; 1.06 fold enrichment (6-mer frequency, TF over GST control) with ERF; 1.06 fold enrichment (6-mer frequency, TF over GST control) with ETV3L; 1.11 fold enrichment (6-mer frequency, TF over GST control) with ETV7; 1.06 fold enrichment (6-mer frequency, TF over GST control) with ETV3. Further, the binding signal in the assay with ETV6 was 1.11 fold enrichment (6-mer frequency, TF over GST control).

With CGTACG, the binding signal is 1 fold enrichment (6-mer frequency, TF over GST control) with FLI1; 1.03 fold enrichment (6-mer frequency, TF over GST control) in the assay with GABPA; 1.07 fold enrichment (6-mer frequency, TF over GST control) in the assay with ELF1; 1.01 fold enrichment (6-mer frequency, TF over GST control) in the assay with SPIB; 1.07 fold enrichment (6-mer frequency, TF over GST control) in the assay with ELF4; 1.19 fold enrichment (6-mer frequency, TF over GST control) with ETV2. Moreover, the binding signal is 1.01 fold enrichment (6-mer frequency, TF over GST control) in the assay with ELF3; 1.1 fold enrichment (6-mer frequency, TF over GST control) with ETV1; 1.04 fold enrichment (6-mer frequency, TF over GST control) in the assay with ERF; 1.08 fold enrichment (6-mer frequency, TF over GST control) in the assay with ETV3L; 1.06 fold enrichment (6-mer frequency, TF over GST control) in the assay with ETV7; 1.06 fold enrichment (6-mer frequency, TF over GST control) with ETV6.
